Luciferase inh: blocks purified firefly luciferase enzyme activity; Potency, µM (series often up to 115 µM), most hits filed as inhibitors; AID 1347043; purified P. pyralis luciferase, luminescence, biochemical; 76,000 tested, 2.5% active; note: % is set by controls: 0 for no effect and ±100 for the full control effect; nearly all actives have a fitted effect of over 65% in size
Target sequence (P08659 whole entry, looked up): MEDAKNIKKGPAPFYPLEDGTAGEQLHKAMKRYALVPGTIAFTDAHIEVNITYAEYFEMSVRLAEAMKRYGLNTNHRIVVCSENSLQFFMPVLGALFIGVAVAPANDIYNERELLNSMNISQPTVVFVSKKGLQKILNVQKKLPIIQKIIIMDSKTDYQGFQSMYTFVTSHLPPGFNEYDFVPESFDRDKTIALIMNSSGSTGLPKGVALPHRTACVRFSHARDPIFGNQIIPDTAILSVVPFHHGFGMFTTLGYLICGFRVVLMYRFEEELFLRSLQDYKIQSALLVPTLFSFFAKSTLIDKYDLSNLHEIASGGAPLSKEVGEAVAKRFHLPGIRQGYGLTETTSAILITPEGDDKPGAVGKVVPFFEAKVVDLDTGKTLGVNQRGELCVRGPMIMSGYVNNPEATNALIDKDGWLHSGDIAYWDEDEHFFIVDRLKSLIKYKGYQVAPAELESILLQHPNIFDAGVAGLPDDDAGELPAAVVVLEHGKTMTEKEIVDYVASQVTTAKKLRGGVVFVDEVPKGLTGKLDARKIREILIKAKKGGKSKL
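Inhibitors were tested against purified firefly luciferase in a biochemical, low-substrate format (both substrates at 10uM) and luminescence measured with a CCD imager.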
NPR1 antag: blocks ANP-stimulated signaling of human Npr1 receptor. AID 1347048. HEK293 hNpr1 GloSensor cGMP, ANP-stimulated luminescence. 76,000 tested, 1.6% active. Potency, µM (highest dose often 46.3 µM), for the others: at the top dose activity change, negative = inhibition, most hits filed as inhibitors; calls by dose curve; note: % is set by controls: 0 for no effect and ±100 for the full control effect; nearly all actives have a fitted effect of over 60% in size
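Compound pre-incubated 30 min at room temperature on GloSensor-loaded HEK293 cells stably carrying hNpr1 and the pGS-40F cGMP biosensor. Stimulation uses hNppA at 0.1 nM final; luminescence is taken at baseline and 20 min post-agonist.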
NIH3T3 tox: cytotoxic compounds in NIH 3T3 cells; NIH 3T3 viability, CellTiter-Glo ATP luminescence, 48-72 h; Potency, µM (highest dose often 96.7 µM), inactives show at the top dose activity change, negative = cytotoxicity, hits mostly inhibitors; 94,000 tested, 4.3% active; AID 1345082; note: % is set by controls: 0 for no effect and ±100 for the full control effect; nearly all actives have a fitted effect of over 55% in size
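Cytotoxicity is measured as loss of cellular ATP: NIH 3T3 cells (400/well) are exposed to compound for 48 or 72 hr at 37 °C, then CellTiter-Glo luminescence is imaged after 10 min at room temperature.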
HEK cytotox: HEK 293 cell cytotoxicity; 94,000 tested, 6.6% active; HEK 293 viability, ATP luminescence (CellTiter-Glo), 48-72 h; Potency, µM (highest dose often 115 µM), for the others: at the top dose activity change, negative = cytotoxicity, most hits filed as inhibitors; AID 1345083; note: % is set by controls: 0 for no effect and ±100 for the full control effect; nearly all actives have a fitted effect of over 60% in size
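qHTS cytotoxicity; HEK 293, 250 cells/well; compound pinned; 48 or 72 hr, 37 degree Celsius, 5% CO2, 95% humidity; CellTiter-Glo, 10 min RT; luminescence (ATP).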
NPR1 antag cnf: confirmation of human Npr1 natriuretic peptide receptor antagonists | Potency, µM (highest dose often 57.6 µM), inactives show top-dose activity change, negative = inhibition, most hits filed as inhibitors | shares compounds with NPR1 antag | HEK293 hNpr1 cGMP GloSensor luminescence, ANP-stimulated | AID 1347044 | 1,400 tested, 76% active; calls by dose curve; note: nearly all actives have a fitted effect of over 70% in size
NPR2 antag: selectivity test of Npr1 antagonists against human Npr2; shares compounds with NPR1 antag; HEK293 hNpr2 GloSensor cGMP luminescence, CNP-stimulated; Potency, µM (highest dose often 57.6 µM), for the others: top-dose activity change, negative = inhibition, actives largely listed as inhibitors; 1,400 tested, 67% active; calls by dose curve; note: nearly all actives have a fitted effect of over 70% in size
FLuc inh counter: inhibits firefly luciferase, false Npr1 antagonist flag; 1,400 tested, 0.7% active; Potency, µM (series often up to 57.6 µM), without a hit: at the top dose activity change, negative = inhibition, hits mostly inhibitors; purified FLuc enzyme, luminescence, Km substrate; shares compounds with NPR1 antag; note: 0% is about no effect
GloSensor cGMP: control cell line activity, Npr1 antagonist counter-screen; shares compounds with NPR1 antag; HEK293 GloSensor cGMP, SNP-stimulated, luminescence; Potency, µM (doses to about 57.6 µM), for the others: at the highest dose activity change, negative = inhibition, usual class: inhibitors; 1,400 tested, 69% active; AID 1347051; calls by dose curve; note: % is set by controls: 0 for no effect and ±100 for the full control effect; nearly all actives have a fitted effect of over 70% in size
* = called active by the depositor; [ ] = remark or other dose. A selection: hits, their analogues and other compounds. The true share with any hit is near 11%. Unless noted, calls come from the whole dose curve; as a rule, active = well fitted curve in the direction sought with a large enough effect; inconclusive = small, poorly fitted or top-dose-only effect, or another doubt; inactive = no such curve, though single readings can be large; an effect the other way counts as inactive or inconclusive. Potency is the fitted concentration of half-maximal effect.

For CCN(CC1CCN(CCc2ccccc2C)CC1)C(=O)c1cc(C)nc(C)n1 the results were Luciferase inh inactive, NPR1 antag 13%, NIH3T3 tox 2% and HEK cytotox inconclusive.
`CCN(Cc1cccc2cnccc12)CC1CCCN(CCc2cccc(F)c2)C1` (centres undefined) gave Luciferase inh inactive, NPR1 antag inconclusive, NIH3T3 tox 40µM*, HEK cytotox 18µM*, NPR1 antag cnf 24µM*, NPR2 antag 19µM*, FLuc inh counter -2% and GloSensor cGMP -1%.
Screening COc1ccc(NC(=O)N[C@H]2CO[C@H]3[C@@H]2OC[C@H]3OC(=O)Nc2cccc(C(C)=O)c2)cc1 returned Luciferase inh inactive, NPR1 antag -13%, NIH3T3 tox -24% and HEK cytotox -20%.
O=C1COc2ccc(OCc3cncs3)nc2CN1CCOc1ccccc1 was read as Luciferase inh inactive, NPR1 antag 32µM*, NIH3T3 tox inconclusive, HEK cytotox inconclusive, NPR1 antag cnf 40µM*, NPR2 antag 31µM*, FLuc inh counter -2%[86.2 µM] and GloSensor cGMP inconclusive.
Cc1ccc(CN2CCN(C(=O)c3ccc4c(c3)C(O)CCCCCN4C)CC2)cc1 (centres undefined) was read as Luciferase inh inactive, NPR1 antag 11µM*, NIH3T3 tox inconclusive, HEK cytotox 40µM*, NPR1 antag cnf 22µM*, NPR2 antag 19µM*, FLuc inh counter 1% and GloSensor cGMP 17µM*.
Screening CCOc1ccc(CC(=O)N2CCC(Cc3nc(-c4ccc(F)cc4)no3)CC2)cc1 returned Luciferase inh inactive, NPR1 antag 6.3µM*, NIH3T3 tox inconclusive, HEK cytotox inconclusive, NPR1 antag cnf 5.4µM*, NPR2 antag 6.1µM*, FLuc inh counter 6% and GloSensor cGMP 4.8µM*.
`COc1ccc(-c2cccc(C(=O)N3CCC(NC(=O)Cc4ccccc4)CC3)c2)nn1` gave NIH3T3 tox inconclusive and HEK cytotox -5%.
COc1ccc(NC(=O)Cn2c(N(C)Cc3ccccc3)nc(C)cc2=O)cc1 was read as Luciferase inh inactive, NPR1 antag 11µM*, NIH3T3 tox inconclusive, HEK cytotox 45µM*, NPR1 antag cnf 19µM*, NPR2 antag inconclusive, FLuc inh counter -2% and GloSensor cGMP 15µM*.
`COc1ccc(C(=O)N2CCC3(CC2)N=C(c2ccc(Cl)cc2)NO3)cc1F` gave Luciferase inh inactive, NPR1 antag 10µM*, NIH3T3 tox -26%, HEK cytotox inconclusive, NPR1 antag cnf 19µM*, NPR2 antag 19µM*, FLuc inh counter -5% and GloSensor cGMP 22µM*.
`O=C(NCc1ccccc1)c1nc2c(o1)CCN(Cc1ccc(F)cc1)CC2` gave Luciferase inh inactive, NPR1 antag inconclusive, NIH3T3 tox inconclusive, HEK cytotox inconclusive, NPR1 antag cnf 35µM*, NPR2 antag 35µM*, FLuc inh counter 0%[86.2 µM] and GloSensor cGMP 35µM*.
Screening Cc1ccc(CNC(=O)N2CCC(Oc3ccc(-c4noc(C)n4)cc3)C2)cc1 (centres undefined) returned Luciferase inh inactive, NPR1 antag 20µM*, NIH3T3 tox inconclusive, HEK cytotox inconclusive, NPR1 antag cnf inconclusive, NPR2 antag -28%, FLuc inh counter -17% and GloSensor cGMP -18%.
`CC(=O)Nc1ccc(C(=O)N2CCC3(CC2)N=C(c2ccc(Br)cc2)NO3)cc1` gave Luciferase inh inactive, NPR1 antag 13µM*, NIH3T3 tox -22%, HEK cytotox inconclusive, NPR1 antag cnf 19µM*, NPR2 antag 15µM*, FLuc inh counter -4% and GloSensor cGMP 15µM*.
`COc1ccc(CNC(=O)c2ccc(Cn3ccn4nc5c(c4c3=O)CCCC5)cc2)cc1OC` gave Luciferase inh inactive, NPR1 antag 11µM*, NIH3T3 tox inconclusive, HEK cytotox 22µM*, NPR1 antag cnf 27µM*, NPR2 antag 24µM*, FLuc inh counter 0% and GloSensor cGMP 24µM*.
For COc1ccc(OCC(=O)N2CCC(Cc3nc(-c4ccc(F)cc4)no3)CC2)cc1 the results were Luciferase inh inactive, NPR1 antag 5.6µM*, NIH3T3 tox inconclusive, HEK cytotox inconclusive, NPR1 antag cnf 4.3µM*, NPR2 antag 6.1µM*, FLuc inh counter 2% and GloSensor cGMP 3.9µM*.
Screening CC(=O)Oc1ccccc1C(=O)Nc1ccc2c(c1)CN(CCc1ccc(F)cc1)C(=O)C(C)O2 (centres undefined) returned Luciferase inh inactive, NPR1 antag 16µM*, NIH3T3 tox 25µM*, HEK cytotox inconclusive, NPR1 antag cnf 24µM*, NPR2 antag 24µM*, FLuc inh counter -7% and GloSensor cGMP 24µM*.
Screening O=C(Cc1ccc(Br)cc1)N1CCCN(C(=O)C2CC2)c2ccccc21 returned Luciferase inh inactive, NPR1 antag -2%, NIH3T3 tox inconclusive and HEK cytotox inconclusive.
For COc1ccc(NC(=O)Cc2c[nH]c3ncc(-c4ccccc4)cc23)cn1 the results were Luciferase inh inactive, NPR1 antag inconclusive, NIH3T3 tox -27%[138 µM], HEK cytotox inconclusive, NPR1 antag cnf inconclusive, NPR2 antag inconclusive, FLuc inh counter -1%[86.2 µM] and GloSensor cGMP -20%[86.2 µM].
Screening CCNC(=O)Cc1c[nH]c2ncc(-c3ccccc3C)cc12 returned Luciferase inh inactive, NPR1 antag 18µM*, NIH3T3 tox inconclusive, HEK cytotox inconclusive, NPR1 antag cnf 31µM*, NPR2 antag 31µM*, FLuc inh counter 1%[86.2 µM] and GloSensor cGMP 28µM*.
COc1ccc(Cn2c(=O)c(C(=O)N3CCOCC3)nc3cccnc32)cc1 was read as NIH3T3 tox -12% and HEK cytotox -10%.
`O=C(CN1C(=O)NC(c2ccc(Cl)cc2)C2=C1COC2=O)Nc1cccc(C(F)(F)F)c1` (centres undefined) gave Luciferase inh inactive, NPR1 antag inconclusive, NIH3T3 tox inconclusive, HEK cytotox inconclusive, NPR1 antag cnf inconclusive, NPR2 antag inconclusive, FLuc inh counter -19% and GloSensor cGMP inconclusive.
